{"source": "PubChem BioAssay (Tox21)", "note": "Activity calls are given as the source filed them. Calls come from the whole dose curve.", "data": [{"target": "Thyrotropin-releasing hormone receptor (Homo sapiens) (UniProt P34981)", "sequence (P34981 whole entry, looked up)": "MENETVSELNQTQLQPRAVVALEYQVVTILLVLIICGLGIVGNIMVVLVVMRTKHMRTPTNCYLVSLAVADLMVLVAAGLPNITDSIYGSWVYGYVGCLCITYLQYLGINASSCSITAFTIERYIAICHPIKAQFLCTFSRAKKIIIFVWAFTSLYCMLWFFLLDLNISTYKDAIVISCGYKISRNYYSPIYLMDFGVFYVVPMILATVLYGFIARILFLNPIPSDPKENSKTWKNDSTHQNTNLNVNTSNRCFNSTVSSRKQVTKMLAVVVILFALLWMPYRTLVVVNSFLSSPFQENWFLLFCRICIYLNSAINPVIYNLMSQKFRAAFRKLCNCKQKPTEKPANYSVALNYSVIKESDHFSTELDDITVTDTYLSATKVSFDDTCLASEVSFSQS", "test": "qHTS assay to identify small molecule agonists of the thyrotropin-releasing hormone receptor (TRHR) signaling pathway (AID 1346891);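 note: HEK293 cells expressing TRHR with calcium dye readout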", "settings": "TRHR-HEK293 calcium fluorescence, agonist mode; series mostly up to 57.6 µM", "source_text": "National Center for Advancing Translational Sciences [NCATS] NIH Chemical Genomics Center [NCGC] U.S. Environmental Protection Agency [EPA] National Institutes of Environmental Health Sciences [NIEHS] National Toxicology Program [NTP] Assay overview: Thyrotropin-releasing hormone (TRH) receptor (TRHR) is a G-protein-coupled receptor which binds the tripeptide thyrotropin releasing hormone. TRHR is found in the brain and, when bound by TRH, acts (through phospholipase C) to increase intracellular inositol trisphosphate. It plays a crucial role in the anterior pituitary where it controls the synthesis and secretion of thyroid stimulating hormone and prolactin. The TRHR-Hek293 assay is a cell-based assay, and it has the potential to screen G protein-coupled receptors. A compound/drug can either activate (agonist) or suppress (antagonist) GPCRs that can be monitored by levels of intracellular calcium. Using this assay, the Tox21 10K compound library was screened to identify potential TRHR agonists.\nAssay Protocol Summary: The TRHR-Hek293 cells were dispensed at 1500cells/4uL/well in 1536-well black-clear bottom plates using a Multidrop dispenser. After the assay plates were incubated at a 37 C/5% CO2 incubator for 18 hours, 4 uL of Dye-Loading Solution was added to each well. The plates were incubated at 37 C for 2 hours. For agonist mode, 23 nL of compounds dissolved in DMSO, positive controls or DMSO only was transferred to the assay plate by a pin tool. The fluorescence intensity in the plates was measured using FDSS 7000EX kinetic plate reader for 3 min at 1 sec intervals. Each test compound was measured at 15 concentrations and in triplicates.", "values": [{"smiles": "Cc1cccc(C)c1N", "outcome": "inactive"}, {"smiles": "OC[C@@H](O)[C@H]1O[C@@H]2O[C@H](C(Cl)(Cl)Cl)O[C@@H]2[C@H]1O", "outcome": "inactive"}, {"smiles": "Oc1ccc(Cl)cc1", "outcome": "inactive"}, {"smiles": "Cc1cccc(N)c1", "outcome": "inactive"}, {"smiles": "CCCOC(=O)c1ccccc1C(=O)OCCC", "outcome": "inactive"}, {"smiles": "CN(C)C(=O)C(c1ccccc1)c1ccccc1", "outcome": "inactive"}, {"smiles": "CC(C)(C)C(=O)CCl", "outcome": "inactive"}, {"smiles": "Cc1cccc(N)c1C", "outcome": "inactive"}, {"smiles": "O=[N+]([O-])c1cc([As](=O)(O)O)ccc1O", "outcome": "inactive"}, {"smiles": "Cl[C@H]1OCCO[C@@H]1Cl", "outcome": "inactive"}, {"smiles": "N#Cc1cccc(C#N)c1", "outcome": "inactive"}, {"smiles": "Sc1ccccc1", "outcome": "inactive"}, {"smiles": "CCCCC(CC)C(=O)Cl", "note": "(stereo not given)", "outcome": "inactive"}, {"smiles": "CNc1cnn(-c2cccc(C(F)(F)F)c2)c(=O)c1Cl", "outcome": "inactive"}, {"smiles": "O=C/C=C/c1ccccc1", "outcome": "inactive"}, {"smiles": "COS(=O)(=O)OC", "outcome": "inactive"}, {"smiles": "CCNc1nc(Cl)nc(NC(C)C)n1", "outcome": "inactive"}, {"smiles": "COP(=S)(OC)Oc1ccc(SC)c(C)c1", "outcome": "inactive"}, {"smiles": "O=C(O)COc1ccccc1", "outcome": "inactive"}, {"smiles": "Cl/C=C/Cl", "outcome": "inactive"}, {"smiles": "c1ccc2c(c1)CCCC2", "outcome": "inactive"}, {"smiles": "O=[N+]([O-])c1ccc(Cl)cc1", "outcome": "inactive"}, {"smiles": "CC(C)CCCCCCOC(=O)c1ccccc1C(=O)OCCCCCCC(C)C", "outcome": "inactive"}, {"smiles": "CN(C)C(=O)Nc1cccc(C(F)(F)F)c1", "outcome": "inactive"}, {"smiles": "ClCCOCCCl", "outcome": "inactive"}, {"smiles": "O=[N+]([O-])c1ccc(Cl)c(Cl)c1", "outcome": "inactive"}, {"smiles": "CNC(=O)O/N=C/C(C)(C)S(C)(=O)=O", "outcome": "inactive"}, {"smiles": "Cc1cccc(C)c1NC(=O)CN1CCCC1=O", "outcome": "inactive"}, {"smiles": "C=CC#N", "outcome": "inactive"}, {"smiles": "CNC(=O)O/N=C/C(C)(C)S(C)=O", "note": "(stereo not given)", "outcome": "inactive"}, {"smiles": "CNC(=O)O/N=C/C(C)(C)SC", "outcome": "inactive"}, {"smiles": "CCOP(=S)(OCC)Oc1cc(C)nc(C(C)C)n1", "outcome": "inactive"}, {"smiles": "Cc1ccc(O)c(C)c1", "outcome": "inactive"}, {"smiles": "C[C@H]1C(=O)O[C@@H]2CCN3CC=C(COC(=O)[C@](C)(O)[C@]1(C)O)[C@H]23", "outcome": "inactive"}, {"smiles": "CSc1nnc(C(C)(C)C)c(=O)n1N", "outcome": "inactive"}, {"smiles": "CC(=O)/C=C/c1ccccc1", "outcome": "inactive"}, {"smiles": "Nc1nc(N)nc(NC2CC2)n1", "outcome": "inactive"}, {"smiles": "COC(C)(C)CCCC(C)C/C=C/C(C)=C/C(=O)OC(C)C", "note": "(stereo not given)", "outcome": "inactive"}, {"smiles": "C=CC(=O)OCCCCCC(C)C", "outcome": "inactive"}, {"smiles": "OCCCCO", "outcome": "inactive"}]}]}
